Reference: PubChem BioAssay (NCATS)
Inconclusive results are not listed. Calls of active or inactive are those of the source. Calls follow the shape of the dose curve; as a rule, active = well fitted curve in the direction sought with a large enough effect; inconclusive = small, poorly fitted or top-dose-only effect, or another doubt; inactive = no such curve, though single readings can be large; an effect the other way counts as inactive or inconclusive.

How the values were obtained:
HACAT = test: qHTS assay to identify novel small-molecules to repurpose for Merkel cell carcinoma treatment (AID 1296009); details: MCC and control cell lines, CellTiter-Glo viability, 72 h; series mostly up to 44.8 µM; also: nearly all actives have a fitted effect of over 60% in size
Procedure, shortened: (§1)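 CellTiter-Glo luminescence after 72 hr compound exposure at 37 degree celsius gave cell viability. Libraries NPC and MIPE were run as 8- and 11-point dose responses; RLUs normalized to DMSO (negative) and no-cell (cytotoxicity) controls.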

MCC-13 = test: as above; details: MCC and control cell lines, CellTiter-Glo viability, 72 h; series mostly up to 46 µM
Procedure, shortened: as §1

MCC-26 = test: as above; details: MCC and control cell lines, CellTiter-Glo viability, 72 h; series mostly up to 46 µM
Procedure, shortened: as §1

MKL-1 = test: as above; details: MCC and control cell lines, CellTiter-Glo viability, 72 h; series mostly up to 46 µM
Procedure, shortened: as §1

MKL-2 = test: as above; details: MCC and control cell lines, CellTiter-Glo viability, 72 h; series mostly up to 46 µM
Procedure, shortened: as §1

NIH3T3 = test: as above; details: MCC and control cell lines, CellTiter-Glo viability, 72 h; series mostly up to 44.8 µM
Procedure, shortened: as §1

UISO = test: as above; details: MCC and control cell lines, CellTiter-Glo viability, 72 h; series mostly up to 46 µM
Procedure, shortened: as §1

WaGa = test: as above; details: MCC and control cell lines, CellTiter-Glo viability, 72 h; series mostly up to 46 µM
Procedure, shortened: as §1

C33A = test: Primary qHTS to identify gynecologic anti-cancer compounds using libraries of approved drugs and bioactive compounds (AID 1345084); details: Gynecologic cancer cell panel viability, ATPlite luminescence, 48 h; series mostly up to 57.5 µM; also: nearly all actives have a fitted effect of over 55% in size
Procedure, shortened: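 Five-point cytotoxicity, 48 h drug exposure at 37 C, 5% CO2, on cells seeded 16 h beforehand. ATP content read by ATPlite luminescence.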

HEK293T = test: qHTS assay to identify novel small-molecules to repurpose for Merkel cell carcinoma treatment (AID 1296009); details: MCC and control cell lines, CellTiter-Glo viability, 72 h; also: nearly all actives have a fitted effect of over 60% in size
Procedure, shortened: as §1

[1] = at 44.8 µM (top of the series) unless noted

Measured: Potency

Nc1c2c(nc3ccccc13)CCCC2
inactive: HACAT | MCC-13 | MCC-26 | MKL-1 | MKL-2 | NIH3T3 | UISO | WaGa | C33A

CCc1cccc2c3c([nH]c12)C(CC)(CC(=O)O)OCC3 (configuration not stated)
inactive: HACAT | HEK293T; [1] | MCC-13 | MKL-1 | MKL-2 | UISO | WaGa | C33A

CC1COc2c(N3CCN(C)CC3)c(F)cc3c(=O)c(C(=O)O)cn1c23 (configuration not stated)
inactive: HACAT | HEK293T; [1] | MCC-13 | MCC-26 | MKL-1 | MKL-2 | NIH3T3 | UISO | WaGa | C33A

COc1ccccc1OCC(O)CN1CCN(CC(=O)Nc2c(C)cccc2C)CC1 (configuration not stated)
inactive: HACAT | HEK293T; [1] | MCC-13 | MKL-1 | MKL-2 | NIH3T3 | UISO | WaGa | C33A

NC(=O)OCC(COC(N)=O)c1ccccc1
inactive: HACAT | HEK293T; [1] | MCC-13 | MCC-26 | MKL-1 | MKL-2 | NIH3T3 | UISO | WaGa | C33A

CCC1(C)CC(=O)NC1=O (configuration not stated)
inactive: HACAT | HEK293T; [1] | MCC-13 | MKL-1 | MKL-2 | NIH3T3 | UISO | WaGa | C33A

COc1ccc(C2CNC(=O)C2)cc1OC1CCCC1 (configuration not stated)
inactive: HACAT | HEK293T; [1] | MCC-13 | MKL-1 | MKL-2 | NIH3T3 | UISO | WaGa | C33A

CC(C)Cc1ccc(C(C)C(=O)O)cc1 (configuration not stated)
inactive: HACAT | MCC-13 | MCC-26 | MKL-1 | MKL-2 | NIH3T3 inactive [at 17.4 µM] | UISO | WaGa | C33A

CC(C)(C)C(=O)Oc1ccc(S(=O)(=O)Nc2ccccc2C(=O)NCC(=O)O)cc1
inactive: HACAT | HEK293T; [1] | MCC-13 | MCC-26 | MKL-1 | MKL-2 | UISO | WaGa | C33A

CC(C)(Oc1ccc(C2CC2(Cl)Cl)cc1)C(=O)O (configuration not stated)
inactive: HACAT | MCC-13 | MCC-26 | MKL-1 | MKL-2 | NIH3T3 | UISO | WaGa | C33A

COc1ccc2[nH]cc(CCNC(C)=O)c2c1
inactive: HACAT | HEK293T; [1] | MCC-13 | MKL-1 | MKL-2 | NIH3T3 | UISO | WaGa | C33A

O=C(CCCN1CCC(O)(c2ccc(Cl)cc2)CC1)c1ccc(F)cc1
inactive: HACAT | MCC-13 | MCC-26 | MKL-1 | MKL-2 | NIH3T3 | UISO | WaGa | C33A

Cc1ccc(C(=O)Nc2ccc(S(=O)(=O)O)c3cc(S(=O)(=O)O)cc(S(=O)(=O)O)c23)cc1NC(=O)c1cccc(NC(=O)Nc2cccc(C(=O)Nc3cc(C(=O)Nc4ccc(S(=O)(=O)O)c5cc(S(=O)(=O)O)cc(S(=O)(=O)O)c45)ccc3C)c2)c1
inactive: HACAT | HEK293T; [1] | MCC-13 | MKL-1 | MKL-2 | NIH3T3 | UISO | WaGa | C33A

CC(C(=O)O)c1cccc(C(=O)c2ccccc2)c1 (configuration not stated)
inactive: HACAT | MCC-13 | MCC-26 | MKL-1 | MKL-2 | NIH3T3 | UISO | WaGa

O=C1N(c2ccccc2)c2ccccc2C1(Cc1ccncc1)Cc1ccncc1
inactive: HACAT | HEK293T; [1] | MCC-13 | MCC-26 | MKL-1 | MKL-2 | UISO | WaGa | C33A

CN(CCOc1ccc(NS(C)(=O)=O)cc1)CCc1ccc(NS(C)(=O)=O)cc1
inactive: HACAT | HEK293T; [1] | MCC-13 | MCC-26 | MKL-1 | MKL-2 | NIH3T3 | UISO | WaGa | C33A

NS(=O)(=O)c1cc2c(cc1Cl)NCNS2(=O)=O
inactive: HACAT | HEK293T; [1] | MCC-13 | MCC-26 | MKL-1 | MKL-2 | UISO | WaGa | C33A

CC1(C)O[C@H]2CC(=O)OC[C@]23[C@H]2CC[C@@]4(C)[C@H](c5ccoc5)OC(=O)[C@H]5O[C@]54[C@]2(C)C(=O)C[C@@H]13
inactive: HACAT | HEK293T; at 17.4 µM (top of the series) | HEK293T; at 44.8 µM (top of the series) | MCC-13 | MCC-26 | MKL-1 | MKL-2 | NIH3T3 | UISO | WaGa | C33A

COc1ccc2c(c1)c(CC(=O)O)c(C)n2C(=O)c1ccc(Cl)cc1
inactive: HACAT | HEK293T; [1] | MCC-13 | MKL-1 | MKL-2 | UISO | WaGa | C33A

Cc1ccccc1N1C(=O)c2cc(S(N)(=O)=O)c(Cl)cc2NC1C (configuration not stated)
inactive: HACAT | HEK293T; [1] | MCC-13 | MKL-1 | MKL-2 | NIH3T3 | UISO | WaGa | C33A
